PubChem BioAssay (Tox21)
Values without a mark were called inactive. Inconclusive results are not listed. Entries that show only a call come without a potency. Calls of active or inactive are those of the source. Unless noted, the call rests on the fitted dose curve; in most records, active means well fitted curve in the direction sought with a large enough effect in the repeat runs; inconclusive means weak or mixed curves; inactive means no such curve, though single readings can be large; an effect the other way counts as inactive or inconclusive.

What was measured:
[1] = qHTS assay to identify small molecule antagonists of the estrogen related receptor (ERR) signaling pathway from Tox21 library - cell viability counter screen (AID 1224834); further: nearly all actives have a fitted effect of over 30% in size; further: potency means the concentration at half of the fitted maximal effect
Summary of the method: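 ERR cells, 2,000/well; 6 h settle at 37 C/5% CO2; pin-tool compound transfer in DMSO; 17.5 h at 37 C; CellTiter-Fluor, 30 min; fluorescence intensity.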

[2] = qHTS assay to identify small molecule agonists of the constitutive androstane receptor (CAR) signaling pathway - cell viability counter screen (AID 1224836); further: nearly all actives have a fitted effect of over 45% in size; further: potency means the concentration at half of the fitted maximal effect
Summary of the method: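 Cell viability multiplexed with the CAR agonist screen: CellTiter-Fluor fluorescence after 23 hr at 37 C. HepG2-CYP2B6-hCAR cells got compounds at 15 concentrations with PK11195 at 0.75 uM final.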

[3] = qHTS assay to identify small molecule antagonists of the constitutive androstane receptor (CAR) signaling pathway - cell viability counter screen (AID 1224837); further: nearly all actives have a fitted effect of over 45% in size; further: potency means the concentration at half of the fitted maximal effect
Summary of the method: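 Viability was measured with CellTiter-Fluor in a HepG2 line carrying stably transfected hCAR and a CYP2B6-2.2kb construct. Cells were exposed for 23 hr at 37 C to 15 compound concentrations with 50 nM CITCO as agonist.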

[4] = target: Nuclear receptor subfamily 1 group I member 3 (Homo sapiens) (UniProt Q14994); test: qHTS assay to identify small molecule antagonists of the constitutive androstane receptor (CAR) signaling pathway (AID 1224838);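 further: HepG2 cells stably expressing hCAR with CYP2B6 luciferase reporter stimulated by CITCO; nearly all actives have a fitted effect of over 40% in size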
Nuclear receptor subfamily 1 group I member 3 (Homo sapiens), sequence (Q14994 whole entry, looked up): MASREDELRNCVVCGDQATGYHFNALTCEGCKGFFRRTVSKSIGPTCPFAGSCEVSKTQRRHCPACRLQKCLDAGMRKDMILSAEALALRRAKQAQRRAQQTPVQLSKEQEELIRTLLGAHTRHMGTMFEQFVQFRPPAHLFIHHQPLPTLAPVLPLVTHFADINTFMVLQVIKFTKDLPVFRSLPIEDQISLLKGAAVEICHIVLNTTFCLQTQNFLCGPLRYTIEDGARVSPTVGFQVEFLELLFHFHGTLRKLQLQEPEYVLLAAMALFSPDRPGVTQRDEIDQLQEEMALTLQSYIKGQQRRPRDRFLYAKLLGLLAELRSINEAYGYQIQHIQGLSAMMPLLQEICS
Summary of the method: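 Antagonist mode used CITCO at a final 50 nM to activate CAR in human hepatoma HepG2 cells carrying stable hCAR and a 2.2 kb CYP2B6 promoter-luciferase construct. Compounds were tested at 15 concentrations over 24 h, with luminescence as the end point.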

[5] = target: Nuclear receptor subfamily 1 group I member 3 (Homo sapiens) (UniProt Q14994); test: qHTS assay to identify small molecule agonists of the constitutive androstane receptor (CAR) signaling pathway (AID 1224839); further: nearly all actives have a fitted effect of over 15% in size; further: potency means the concentration at half of the fitted maximal effect
Summary of the method: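 Luminescent ONE-Glo read-out after 24 hr, 37 C exposure of double-stable HepG2-CYP2B6-hCAR reporter cells to a 15-point compound series, in the presence of 0.75 uM PK11195 (final).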

[6] = qHTS assay to identify small molecule antagonists of the estrogen related receptor signaling pathway with the pleiotropic PPARgamma coactivator (PGC) from Tox21 10K library - cell viability counter screen (AID 1224840; active means well fitted cell-killing curve with a large enough effect in the repeat runs, not every such curve was filed as active; further: nearly all actives have a fitted effect of over 40% in size; further: potency means the concentration at half of the fitted maximal effect)
Summary of the method: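 Multiplexed viability counter screen in the PGC/ERR cell line: cells treated with DMSO-dissolved compounds for 17.5 hours at 37 C, then viability measured as CellTiter-Fluor fluorescence.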

[7] = qHTS assay to identify small molecule agonists of the estrogen related receptor signaling pathway with the pleiotropic PPARgamma coactivator (PGC) from Tox21 10K library (AID 1224842); further: nearly all actives have a fitted effect of over 15% in size
Summary of the method: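 Luminescence from One-Glo (30 min, room temperature) measured after PGC/ERR cells had 18 h at 37 C with pinned compound (23 nL in DMSO). Cells had been seeded at 2,000 per well and pre-incubated 6 h.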

[8] = target: Thyrotropin receptor (Homo sapiens) (UniProt P16473); test: qHTS assay to identify small molecule agonists of the thyroid stimulating hormone receptor (TSHR) signaling pathway (AID 1224843; calls by dose curve; further: nearly all actives have a fitted effect of over 45% in size)
Thyrotropin receptor (Homo sapiens), sequence (P16473 whole entry, looked up): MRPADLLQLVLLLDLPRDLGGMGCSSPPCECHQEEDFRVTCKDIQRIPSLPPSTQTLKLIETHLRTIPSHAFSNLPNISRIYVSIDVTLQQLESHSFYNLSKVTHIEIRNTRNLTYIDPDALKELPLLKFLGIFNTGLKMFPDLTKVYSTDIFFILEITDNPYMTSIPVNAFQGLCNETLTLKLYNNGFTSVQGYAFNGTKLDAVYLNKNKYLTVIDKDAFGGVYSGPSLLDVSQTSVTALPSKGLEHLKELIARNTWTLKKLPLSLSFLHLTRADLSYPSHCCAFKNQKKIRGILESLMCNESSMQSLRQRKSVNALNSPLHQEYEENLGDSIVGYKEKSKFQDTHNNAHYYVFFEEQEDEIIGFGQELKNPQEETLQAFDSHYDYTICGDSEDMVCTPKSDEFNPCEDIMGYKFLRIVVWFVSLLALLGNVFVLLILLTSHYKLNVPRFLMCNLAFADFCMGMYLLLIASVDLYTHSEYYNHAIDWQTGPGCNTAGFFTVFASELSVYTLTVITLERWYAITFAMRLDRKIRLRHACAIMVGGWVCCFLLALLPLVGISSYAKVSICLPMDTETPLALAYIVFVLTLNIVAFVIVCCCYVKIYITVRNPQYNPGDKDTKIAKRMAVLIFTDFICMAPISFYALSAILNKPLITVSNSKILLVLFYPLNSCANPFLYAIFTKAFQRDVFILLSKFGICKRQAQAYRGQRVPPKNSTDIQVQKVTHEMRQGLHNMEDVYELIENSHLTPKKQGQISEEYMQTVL
Summary of the method: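 A cell-based cAMP HTRF format was run in TSHR-transfected HEK293 cells, 800 per well. Treatment: 30 min, room temperature. Detection: 1 h with labelled cAMP and anti-cAMP cryptate. Concentration-response over 15 points, three replicates.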

[9] = qHTS assay to identify small molecule agonists of the hypoxia (HIF-1) signaling pathway - cell viability counter screen (AID 1224844; calls by dose curve; further: nearly all actives have a fitted effect of over 50% in size; further: potency means the concentration at half of the fitted maximal effect)
Summary of the method: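 Cytotoxicity was measured in parallel with the HRE-driven beta-lactamase readout: after 17 hrs of compound exposure at 37C, HRE-bla ME-180 cells received CellTiter-Glo and luminescence was recorded 30 min later.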

[10] = qHTS assay to identify small molecule agonists of H2AX (AID 1224845; active means well fitted activation curve with a large enough effect in the signal ratio in the repeat runs, not every such curve was filed as active; the % refers to the signal ratio; further: potency means the concentration at half of the fitted maximal effect)
Summary of the method: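 Phospho-H2AX Ser139 measured by HTRF (ex 320 nm; em 665 and 620 nm) after 24 hr antibody incubation. Compounds, 15 concentrations, 0.76% DMSO, were applied to CHO-K1 cells for 3hr at 37C before lysis.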

[11] = qHTS assay to identify small molecule agonists of the hypoxia (HIF-1) signaling pathway (AID 1224846; active means well fitted activation curve with a large enough effect in the signal ratio in the repeat runs, not every such curve was filed as active; the % refers to the signal ratio)
Summary of the method: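 Compounds from the Tox21 10K library, dissolved in DMSO, are tested for induction of a hypoxia response element–controlled beta-lactamase reporter in ME-180 cells. Exposure lasts 17 hrs at 37C after a 5 hr settling period, followed by CCF4-AM FRET substrate.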

[12] = qHTS assay to identify small molecule agonists of H2AX - cell viability counter screen (AID 1224847; calls by dose curve;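 further: wild-type CHO-K1 cells; top concentration of the series differs between compounds; nearly all actives have a fitted effect of over 30% in size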)
Summary of the method: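 Counter-screen for viability: CellTiter-Glo ATP luminescence read after 3 h compound treatment (15-point titration, 0.76% DMSO final) of CHO-K1 cells at 37C, with 30 min room-temperature reagent incubation.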

[13] = qHTS assay to identify small molecule antagonists of the estrogen related receptor (ERR) signaling pathway from Tox21 library (AID 1224848); further: nearly all actives have a fitted effect of over 50% in size; further: potency means the concentration at half of the fitted maximal effect
Summary of the method: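 ERR cell line, 2,000 cells/well. 6 h settle, then compound (DMSO) added; 18 h at 37 C; ONE-Glo luminescence after 30 min RT.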

[14] = qHTS assay to identify small molecule agonists of the estrogen related receptor (ERR) signaling pathway from Tox21 library (AID 1224849; calls by dose curve; further: nearly all actives have a fitted effect of over 15% in size); conditions: ERR reporter cell line, ONE-Glo luciferase, 18 h; at 92.4 µM (top of the series) unless noted
Summary of the method: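 Cells carrying the ERR reporter were plated and allowed to settle for 6 h, exposed to library compounds for 18 h at 37 C, then lysed with ONE-Glo and luminescence measured.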

[15] = qHTS RealTime-Glo MT Cell Viability Assay in HepG2 cells - 24 hour (AID 1224867); further: nearly all actives have a fitted effect of over 50% in size
Summary of the method: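 HepG2 suspension premixed with RealTime-Glo reagents is plated at 600 cells per well and left 5 h at 37 C/5% CO2. Compounds in DMSO then go in, and bioluminescence reflecting viable cell number is recorded over 40 h.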

[16] = qHTS RealTime-Glo MT Cell Viability Assay in HEK293 cells - 32 hour (AID 1224868); further: nearly all actives have a fitted effect of over 50% in size; further: potency means the concentration at half of the fitted maximal effect
Summary of the method: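 Reads taken at 0, 8, 16, 24, 32 and 40 h from the same wells. HEK293 cells (600/well) carried RealTime-Glo reagents from seeding, with compound added after a 5 h settle at 37 C.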

[17] = A CellTox Green Cytotoxicity Assay to monitor cytotoxicity in HEK293 cells - 0 hour (AID 1224869); further: nearly all actives have a fitted effect of over 50% in size; further: potency means the concentration at half of the fitted maximal effect
Summary of the method: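 Cells (HEK293, 600/well) and dye reagent are dispensed together. After 5 h at 37 C, 23 nL compound is pinned in. Plates stay at 37 C for 40 h with fluorescence read at 0h, 8h, 16h, 24h, 32h and 40h.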

[18] = target: Luciferin 4-monooxygenase (Photinus pyralis) (UniProt P08659); test: qHTS assay to identify small molecule inhibitors of firefly luciferase (AID 1224835); further: nearly all actives have a fitted effect of over 25% in size; further: potency means the concentration at half of the fitted maximal effect
Luciferin 4-monooxygenase (Photinus pyralis), sequence (P08659 whole entry, looked up): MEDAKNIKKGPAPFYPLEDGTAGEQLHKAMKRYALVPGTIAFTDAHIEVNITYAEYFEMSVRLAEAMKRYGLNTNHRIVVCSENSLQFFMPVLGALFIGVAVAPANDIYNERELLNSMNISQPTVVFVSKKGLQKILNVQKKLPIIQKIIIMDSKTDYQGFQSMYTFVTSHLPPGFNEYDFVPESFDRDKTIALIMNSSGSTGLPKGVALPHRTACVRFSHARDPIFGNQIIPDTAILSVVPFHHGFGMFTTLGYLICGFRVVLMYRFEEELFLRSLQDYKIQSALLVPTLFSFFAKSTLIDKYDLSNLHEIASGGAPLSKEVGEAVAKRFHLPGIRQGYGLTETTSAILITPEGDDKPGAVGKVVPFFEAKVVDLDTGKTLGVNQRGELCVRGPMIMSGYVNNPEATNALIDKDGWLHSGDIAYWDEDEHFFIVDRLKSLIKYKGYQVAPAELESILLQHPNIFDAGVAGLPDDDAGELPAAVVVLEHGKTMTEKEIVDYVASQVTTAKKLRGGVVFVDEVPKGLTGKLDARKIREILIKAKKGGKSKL
Summary of the method: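 Inhibition of purified Photinus luciferase is measured by luminescence. Substrate levels (D-luciferin, ATP) sit at their KM values. Each compound is tested in a concentration series.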

[19] = qHTS assay to identify small molecule antagonists of the estrogen related receptor signaling pathway with the pleiotropic PPARgamma coactivator (PGC) from Tox21 10K library (AID 1224841; call rule not given here; further: potency means the concentration at half of the fitted maximal effect)
Summary of the method: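 Steps: plate 2,000 PGC/ERR cells per well; incubate 6 h at 37 C with 5% CO2; transfer compounds from DMSO stocks by pin tool; incubate 18 h at 37 C; add One-Glo; measure luminescence 30 min later.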

SMILES | Potency [1] | Potency [2] | Potency [3] | Potency [4] | Potency [5] | Potency [6] | Potency [7] | Potency [8] | Potency [9] | Potency [10] | outcome [11] | Potency [12] | Potency [13] | activity change, positive = activation [14] | outcome [15] | Potency [16] | Potency [17] | Potency [18] | Potency [19]
CC(=O)Nc1ccccc1O | inactive | inactive | inactive | inactive | inactive | inactive | inactive | inactive | inactive | inactive | inactive | inactive | inactive | -0.899% | inactive | inactive | inactive |  | 
CCOc1cc(OCC)c(C(C)=O)cc1OCC | 30.1 µM (active) |  | 26.8 µM (active) | inactive | 23.9 µM (active) |  | inactive | inactive | inactive | inactive | inactive | inactive |  | -33.9% | inactive | 21.5 µM (active) | inactive | inactive | inactive
CCOc1ccccc1O | inactive | inactive | inactive | inactive | inactive | inactive |  | inactive | inactive | inactive | inactive | inactive |  |  | inactive |  |  |  | 
FC(F)(Cl)C(F)(Cl)Cl | inactive | inactive | inactive | inactive | inactive | inactive |  | inactive | inactive | inactive | inactive | inactive |  |  | inactive |  | inactive |  | 
CC(COc1ccccc1)NC(C)C(O)c1ccc(O)cc1 (stereo not given) | inactive | inactive | inactive | inactive | inactive | inactive | inactive | inactive |  | inactive | inactive | inactive | inactive | 0.415% [at 42.5 µM] | inactive | inactive | inactive |  | inactive
CCOc1ccc(NC(C)=O)cc1N | inactive | inactive | inactive | inactive |  | inactive | inactive | inactive |  | inactive | inactive | inactive | inactive | 8.88% | inactive |  | inactive |  | inactive
NC(=O)c1cc[n+](CC2=C(C(=O)[O-])N3C(=O)[C@@H](NC(=O)Cc4cccs4)[C@H]3SC2)cc1 | inactive | inactive | inactive | inactive |  | inactive |  | inactive | inactive | inactive |  | inactive |  |  | inactive | inactive | inactive |  | 
CC[C@H](NC(C)C)[C@H](O)c1ccc(O)c2[nH]c(=O)ccc12 | inactive | inactive | inactive | inactive | inactive | inactive | inactive |  | inactive | inactive |  | inactive | inactive | 4.6% [at 42.5 µM] | inactive | inactive |  |  | inactive
CCC(C(=O)O)c1ccc(N2Cc3ccccc3C2=O)cc1 (stereo not given) | inactive | inactive | inactive | inactive | 5.96 µM (active) | inactive |  |  | inactive | inactive | inactive | inactive |  |  | inactive | inactive | inactive |  | 
CCCN(C1CCN(C(=O)C2CCNCC2)CC1)[C@@H]1CCc2ccc(OC)cc2C1 | inactive |  |  | inactive | inactive | inactive | inactive | inactive |  | inactive |  |  | inactive | -8.07% | inactive |  | inactive | inactive | inactive
CCCCOC(=O)CC#N | inactive | inactive | inactive | inactive | inactive | inactive |  | inactive | inactive | inactive | inactive | inactive |  |  | inactive | inactive | inactive |  | 
Oc1ccc(Oc2ccccc2)cc1 | inactive | inactive | inactive | inactive |  | inactive |  | inactive | inactive | 38.1 µM (active) | inactive |  |  |  | inactive |  | inactive |  | 
CC(=O)Oc1cccc2c1C(=O)c1c(OC(C)=O)cc(C(=O)O)cc1C2=O | 29.8 µM (active) |  |  | inactive | inactive | inactive | inactive | inactive | inactive |  |  | inactive | 23.7 µM (active) | -46.2% [at 42.5 µM] | inactive | inactive | inactive | inactive | 21.1 µM (active)
CCCCCCCCCC(C)C=O (stereo not given) | inactive | inactive | inactive | inactive | inactive | inactive |  | inactive | inactive | inactive | inactive | inactive |  |  | inactive | inactive | 24.5 µM (active) |  | 
O=C(O)c1ccncc1 | inactive |  |  |  |  | inactive | inactive | inactive | inactive | inactive |  | inactive |  | -23.5% | inactive | inactive |  | 73 µM (active) | 
CO[C@@H]1COCC[C@@H]1N[C@@H]1CC[C@@](C(=O)N2CCc3ncc(C(F)(F)F)cc3C2)(C(C)C)C1 | inactive | inactive | inactive | inactive | inactive | inactive |  | inactive | inactive |  | inactive | inactive |  |  | inactive | 15.4 µM (active) | inactive |  | 
O=C(O)c1ccccc1[N+](=O)[O-] | inactive | inactive |  |  |  | inactive |  | inactive | inactive | inactive | inactive |  |  |  | inactive |  | inactive | inactive | 
OCC(O)c1ccccc1 (stereo not given) | inactive | inactive |  |  |  | inactive |  | inactive | 38.9 µM (active) | inactive |  | inactive |  |  | inactive | inactive | inactive | inactive | 
O=C1c2ccccc2C(=O)C1c1ccc2cc(S(=O)(=O)O)cc(S(=O)(=O)O)c2n1 | 29.5 µM (active) | 66.1 µM (active) | 52.5 µM (active) | inactive |  | 33.1 µM (active) | inactive |  |  |  |  | inactive | inactive | 54.8% (active) | inactive | inactive | inactive |  | inactive
